Source: the antibiotic and cytotoxicity screens of Wong et al. (2023)
Hit rate of the full screen: of about 39,000 compounds, about 1,500 (3.8%) were called active. The sample as a whole holds a higher share of actives than the screen did.

Tested on: HSkMC (human skeletal muscle cells)
Experiment: cytotoxicity call (relative viability < 0.9)
Conditions: 10 µM

SMILES | cytotoxicity call
C[C@@H]1CN([C@@H](C)CO)C(=O)c2ccccc2-c2ccccc2CO[C@H]1CN(C)S(=O)(=O)c1ccc(C(F)(F)F)cc1 | inactive
O=C(N[C@H]1CC[C@H](CC(=O)N2CCOCC2)O[C@H]1CO)c1ccc2c(c1)OCO2 | inactive
COc1ccc(S(=O)(=O)Nc2ccc3c(c2)C(=O)N([C@@H](C)CO)C[C@@H](C)[C@@H](CN(C)Cc2ccncc2)O3)cc1 | inactive
CO[C@H](CN(C)C(=O)C1CCOCC1)[C@H](C)CN(C(=O)Nc1ccc(C(F)(F)F)cc1)[C@@H](C)CO | inactive
C[C@@H]1CCCCO[C@@H](CN(C)Cc2ccc(Cl)c(Cl)c2)[C@H](C)CN([C@@H](C)CO)C(=O)c2cc(NC(=O)Cc3ccccc3)ccc2O1 | inactive
O=C(CN1CCOCC1)N[C@@H]1CC[C@H](CCn2cc(C3CC3)nn2)O[C@H]1CO | inactive
C[C@@H]1CN([C@H](C)CO)S(=O)(=O)c2ccc(C#CC(C)(C)O)cc2O[C@H]1CN(C)C(=O)C1CCCCC1 | inactive
COc1ccc(S(=O)(=O)Nc2ccc3c(c2)CC(=O)N([C@@H](C)CO)C[C@@H](C)[C@H](CN(C)S(C)(=O)=O)O3)cc1 | inactive
COc1ccc(NC(=O)Nc2ccc3c(c2)C(=O)N([C@@H](C)CO)C[C@@H](C)[C@H](CN(C)C(=O)Nc2c(C)noc2C)OCCCC[C@H](C)O3)cc1 | inactive
CC=Cc1ccc2n(c1=O)C[C@H]1[C@H](CO)[C@@H](C(=O)NCCc3cn(C)cn3)N(C(=O)C3CC3)[C@@H]21 | inactive
C[C@@H]1CN([C@@H](C)CO)C(=O)c2cccc(NC(=O)c3ccc(-c4nccs4)cc3)c2O[C@@H]1CN(C)Cc1ccc(C(F)(F)F)cc1 | inactive
C[C@H](CO)N1C[C@H](C)[C@H](CN(C)Cc2ccc(C(=O)O)cc2)Oc2ccc(NC(=O)Nc3ccc(C(F)(F)F)cc3)cc2C1=O | inactive
CCCN(C)C[C@H]1OCCCC[C@H](C)Oc2ccc(NC(=O)Nc3ccc(C(F)(F)F)cc3)cc2C(=O)N([C@@H](C)CO)C[C@H]1C | inactive
Cc1csc(-c2nnc(Nc3ccc(Oc4ncccc4-c4ccnc(N)n4)cc3)c3ccccc23)c1 | active
C[C@@H]1CN([C@@H](C)CO)C(=O)Cc2cc(NC(=O)C3CCCCC3)ccc2O[C@H]1CN(C)S(C)(=O)=O | inactive
COc1ccc(S(=O)(=O)N(C)C[C@@H]2Oc3ncc(C#CC(C)(C)O)cc3C(=O)N([C@H](C)CO)C[C@@H]2C)cc1 | inactive
C[C@H]1CN([C@@H](C)CO)C(=O)Cc2cc(NS(=O)(=O)c3ccc(Cl)cc3)ccc2O[C@H]1CN(C)Cc1ccc(C(F)(F)F)cc1 | active
COc1cc(C(=O)OCCN2CCN(CCOC(=O)c3cc(OC)c(OC)c(OC)c3)CC2)cc(OC)c1OC | inactive
CC(C)OC(=O)c1nnc(N)[nH]1 | inactive
O=C(C[C@@H]1C[C@@H]2c3cc(NC(=O)NC4CCCC4)ccc3O[C@@H]2[C@@H](CO)O1)NCc1ccc(-c2ccccc2)cc1 | inactive
C[C@@H]1CN([C@@H](C)CO)C(=O)c2cccc(NC(=O)Nc3ccc(C(F)(F)F)cc3)c2O[C@H]1CN(C)Cc1ccc(C(F)(F)F)cc1 | inactive

SMILES | cytotoxicity call
C[C@@H]1CN([C@@H](C)CO)C(=O)Cc2cc(NS(=O)(=O)c3ccc(Cl)cc3)ccc2O[C@H]1CN(C)Cc1ccc(-c2ccccc2)cc1 | active
CC(C)NC(=O)N(C)C[C@@H]1Oc2ccc(NS(=O)(=O)c3cccs3)cc2C(=O)N([C@@H](C)CO)C[C@H]1C | inactive
C[C@H]1CN([C@@H](C)CO)C(=O)c2cccc(NC(=O)c3nc4ccccc4s3)c2O[C@@H]1CN(C)Cc1ccc(C(F)(F)F)cc1 | active
COc1ccc(NC(=O)Nc2ccc3c(c2)C(=O)N([C@H](C)CO)C[C@H](C)[C@H](CN(C)S(=O)(=O)c2cn(C)cn2)O3)cc1 | inactive
C[C@H]1CN([C@@H](C)CO)C(=O)c2cccc(NC(=O)Nc3cccc4ccccc34)c2O[C@H]1CN(C)C(=O)Nc1ccc(C(F)(F)F)cc1 | active
COc1cc2c(cc1O)CCN[C@]21CS[C@@H]2c3c(OC(C)=O)c(C)c4c(c3[C@H](COC1=O)N1[C@@H]2[C@H]2c3c(cc(C)c(OC)c3O)C[C@@H]([C@@H]1O)N2C)OCO4 | active
C[C@@H]1CN([C@@H](C)CO)C(=O)c2cc(C#CC(C)(C)O)cnc2O[C@H]1CN(C)C(=O)CN(C)C | inactive
C[C@@H]1CCCCO[C@@H](CN(C)C(=O)CCC(F)(F)F)[C@@H](C)CN([C@@H](C)CO)C(=O)c2cc(NC(=O)Nc3ccccc3)ccc2O1 | inactive
OCc1ccc2c(c1)OCCO2 | inactive
O=C(CCCCCCC(=O)Nc1ccc([C@H]2O[C@@H](CSc3ccncc3)C[C@H](c3ccccc3)O2)cc1)NO | inactive
C[N+](C)(C)CCCC[C@@H]1NC(=O)[C@@H]2C[C@H](C(=O)NCc3ccc(F)cc3)[C@H](c3cccc(OCCO)c3)N2C1=O | inactive
COc1ccccc1CNC(=O)C[C@@H]1C[C@H]2c3cc(NC(=O)c4cccnc4)ccc3O[C@H]2[C@@H](CO)O1 | inactive
O=C(O)c1ccc[n+]([O-])c1 | inactive
CCCCOc1cc(C(=O)NCCN(CC)CC)c2ccccc2n1.Cl | inactive
Cc1ccc(S(=O)(=O)Nc2ccc3c(c2)C(=O)N([C@H](C)CO)C[C@H](C)[C@@H](CN(C)S(C)(=O)=O)O3)cc1 | inactive
C[C@H]1CN([C@@H](C)CO)C(=O)CCCn2nncc2CO[C@H]1CN(C)S(=O)(=O)c1ccc(Cl)cc1 | inactive
COc1ccc(NC(=O)N(C)C[C@H]2OCc3cnnn3CCCC(=O)N([C@H](C)CO)C[C@@H]2C)c(OC)c1 | inactive
COc1ccc(S(=O)(=O)N(C)C[C@H]2Oc3ccc(NS(=O)(=O)c4cccs4)cc3CC(=O)N([C@H](C)CO)C[C@@H]2C)cc1 | inactive
C[C@H]1CN([C@@H](C)CO)C(=O)c2c(c3ccccc3n2C)-c2ccccc2CO[C@H]1CN(C)C(=O)Nc1cccc(Cl)c1Cl | inactive
COc1ccc(S(=O)(=O)Nc2ccc3c(c2)C(=O)N([C@H](C)CO)C[C@H](C)[C@H](CN(C)Cc2ccc(C(=O)Nc4ccccc4N)cc2)OCCCC[C@@H](C)O3)cc1 | inactive
CCc1ccc(/C=C2\SC(=O)N(CCCCCCNC(=O)c3ccc(Nc4ccc([N+](=O)[O-])c5nonc45)cc3)C2=O)cc1 | inactive

SMILES | cytotoxicity call
C[C@H](CO)N1C[C@H](C)[C@@H](CN(C)C(=O)Nc2cccc3ccccc23)Oc2ccc(NC(=O)Nc3ccccc3)cc2C1=O | inactive
C[C@H](CO)N1C[C@H](C)[C@@H](CN(C)Cc2ccc(Oc3ccccc3)cc2)Oc2c(NC(=O)C3CCCCC3)cccc2C1=O | active
C[C@H](CO)N1C[C@H](C)[C@@H](CN(C)Cc2ccc(C(F)(F)F)cc2)Oc2ccc(NC(=O)Nc3cccc4ccccc34)cc2CC1=O | inactive
C[C@@H]1CN([C@H](C)CO)C(=O)Cc2cc(NC(=O)C3CCCCC3)ccc2O[C@@H]1CN(C)Cc1ccc(Oc2ccccc2)cc1 | active
CCC(=C(c1ccccc1)c1ccc(OCCN(C)C)cc1)c1ccccc1.O=C(O)CC(O)(CC(=O)O)C(=O)O | inactive
C[C@H](CO)N1C[C@H](C)[C@H](CN(C)Cc2ccc(C(F)(F)F)cc2)Oc2ccc(NC(=O)Nc3ccc(F)cc3)cc2C1=O | inactive
C[C@H]1CN([C@@H](C)CO)C(=O)Cc2cc(NC(=O)Nc3ccccc3)ccc2O[C@@H]1CN(C)C(=O)Nc1cccc2ccccc12 | inactive
COc1ccc(C#Cc2cnc3c(c2)C(=O)N([C@H](C)CO)C[C@H](C)[C@H](CN(C)CC2CCOCC2)O3)cc1 | inactive
COc1ccccc1C#Cc1ccc2c(c1)O[C@H](CN(C)Cc1cncnc1)[C@@H](C)CN([C@H](C)CO)S2(=O)=O | inactive
CCc1nc2ccc(C(=O)NCc3ccc4c(c3)OCO4)cn2c1N(CC)Cc1cccc(Br)c1 | inactive
COC(=O)[C@@H](Cc1ccccc1)N[C@H](/C=C/C1CC1)[C@@H](O)CCn1cc(-c2ccc(C(=O)NO)cc2)nn1 | inactive
C=CCC[C@H](Cc1ccc(F)cc1)C(=O)OC[C@@H](Cc1c[nH]c2ccccc12)NC(=O)[C@@H](CC=C)CC(=O)N[C@@H](CO)Cc1ccccc1 | inactive
C[C@H](CO)N1C[C@H](C)[C@H](CN(C)Cc2ccc(C(F)(F)F)cc2)OCCCC[C@H](C)Oc2ccc(NS(=O)(=O)c3ccc(Cl)cc3)cc2C1=O | active
C[C@@H]1CN([C@@H](C)CO)C(=O)Cc2cc(NC(=O)Nc3ccc(F)cc3)ccc2O[C@@H]1CN(C)C(=O)Nc1cccc2ccccc12 | inactive
C[C@H](CO)N1C[C@H](C)[C@H](CN(C)Cc2ccc(Oc3ccccc3)cc2)Oc2ccc(NC(=O)Nc3ccc(C(F)(F)F)cc3)cc2C1=O | active
CCCc1cc(-c2nc(-c3ccc(C)cc3)cs2)ccn1 | inactive
Cc1noc(C)c1S(=O)(=O)Nc1ccc2c(c1)C(=O)N([C@@H](C)CO)C[C@H](C)[C@@H](CN(C)S(=O)(=O)c1cn(C)cn1)O2 | inactive
C[C@@H]1CCCCO[C@H](CN(C)Cc2ccccc2)[C@@H](C)CN([C@@H](C)CO)C(=O)c2cc(NC(=O)CCC(F)(F)F)ccc2O1 | inactive
COCCOC(=O)N1C(=O)[C@@]2(c3cc(C#Cc4ccc(OC)cc4)ccc31)[C@H](C(=O)N1CCc3cc(OC)c(OC)cc3C1)[C@H]1C(=O)O[C@H](c3ccccc3)[C@H](c3ccccc3)N1[C@@H]2c1ccc(OCCO)cc1 | inactive
